Activity calls are given as the source filed them. No rule for the calls is given here. Some results are limits rather than exact numbers.

This test can be described thus: quenching of GFP signal – biochemical, fluorescence, dose response, round 1, artefact control for Rin1-Abl interaction inhibitor project, late-stage follow-up (AID 624123). As to conditions: GFP fluorescence interference/quenching counterscreen. In general terms: The purpose of a counterscreen is to sort out artefacts and off-target activity.
For the molecule `COc1ccc(C(=O)N2CCC(C(=O)Nc3ccc(CC(=O)Nc4ccc(C(=O)N(C)C5CC5)cc4)cc3)CC2)cc1`, the IC50 (commonly the concentration that gives 50% inhibition) was > 67.5 µM (inactive). For `CN(C(=O)c1ccc(NC(=O)Cc2ccc(NC(=O)C3CCN(C(=O)c4ccccc4)CC3)cc2)cc1)C1CC1`, the IC50 was > 67.5 µM (inactive). With `CN(C(=O)c1ccc(NC(=O)Cc2ccc(NC(=O)C3CCN(C(=O)c4ccc(F)cc4)CC3)cc2)cc1)C1CC1` the figure was > 67.5 µM (inactive). With `CN(C(=O)c1ccc(NC(=O)Cc2ccc(NC(=O)C3CCN(C(=O)c4cccc(F)c4)CC3)cc2)cc1)C1CC1` the figure was > 67.5 µM (inactive).

The record behind these values is PubChem BioAssay AID624123 (The Scripps Research Institute Molecular Screening Center, 2012).
